Shown are actives, neighbours in structure and some others; about 3% of the full set was active somewhere.
PAFAH1B3 FP inh: PAFAH1B3 enzyme inhibitors, primary screen, biochemical, fluorescence polarization, human. recombinant PAFAH1B3, FP-rhodamine probe. inhibition, % at 3.39 µM. actives 0.28% (n = 340,000);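 active = inhibition above the screen-wide average of all tested compounds plus 3 SD, cut at about 25% in these data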;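 also: 0% = enzyme with DMSO only and 100% = wells lacking PAFAH1B3 protein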
Target sequence (Q15102 whole entry, looked up): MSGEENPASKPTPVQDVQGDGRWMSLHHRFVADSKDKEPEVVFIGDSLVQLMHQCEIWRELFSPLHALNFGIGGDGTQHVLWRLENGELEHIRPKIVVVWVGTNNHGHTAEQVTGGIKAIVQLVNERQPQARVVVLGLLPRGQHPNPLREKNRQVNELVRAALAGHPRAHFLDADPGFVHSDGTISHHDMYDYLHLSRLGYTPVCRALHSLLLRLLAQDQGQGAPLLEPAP
ATG4B inhibitor: ATG4B protease inhibitors, primary screen, biochemical, fluorescence, uHTS; Cysteine protease ATG4B (Homo sapiens), Q9Y4P1; ATG4B cleavage of LC3-PLA2, NBD-HPC fluorescence, 1 h; inhibition, % at 8.33 µM; actives 0.51% (n = 340,000); AID 504462, 2011; in the data active = inhibition above about 40%
Target sequence (Q9Y4P1 whole entry, looked up): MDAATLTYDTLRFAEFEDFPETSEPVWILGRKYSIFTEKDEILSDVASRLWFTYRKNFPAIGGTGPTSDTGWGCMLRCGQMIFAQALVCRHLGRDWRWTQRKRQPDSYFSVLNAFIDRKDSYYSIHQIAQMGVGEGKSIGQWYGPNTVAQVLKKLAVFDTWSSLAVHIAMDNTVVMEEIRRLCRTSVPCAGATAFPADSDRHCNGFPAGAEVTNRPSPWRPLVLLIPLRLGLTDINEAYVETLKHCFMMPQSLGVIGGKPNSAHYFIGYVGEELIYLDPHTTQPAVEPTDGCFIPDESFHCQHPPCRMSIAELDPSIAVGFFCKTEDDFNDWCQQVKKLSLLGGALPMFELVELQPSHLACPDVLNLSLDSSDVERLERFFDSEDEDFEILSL
DAGLB inh: DAGLB lipase inhibitors, primary screen, biochemical, fluorescence, HTS. Diacylglycerol lipase-beta (Homo sapiens), Q8NCG7. HEK293T DAGLB membrane lysate, EnzChek fluorogenic substrate. inhibition, % at 5.17 µM. actives 0.059% (n = 340,000); in the data active = inhibition above about 34%;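 also: 0% = enzyme with vehicle and 100% = wells lacking enzyme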
PAFAH1B2 FP inh: PAFAH1B2 enzyme inhibitors, primary screen, biochemical, fluorescence polarization, human; actives 1.2% (n = 340,000); AID 492953, 2010; inhibition, % at 3.39 µM; recombinant PAFAH1B2, FP-rhodamine activity probe; Platelet-activating factor acetylhydrolase IB subunit alpha2 (Homo sapiens), P68402;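 active = inhibition above the mean of all tested compounds plus 3 SD, cut at about 24% in these data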;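 also: 0% = enzyme with DMSO and 100% = wells lacking PAFAH1B2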
pPAFAH inh: pPAFAH enzyme inhibitors, primary screen, biochemical, fluorescence polarization, human; recombinant pPAFAH, FP-rhodamine probe fluorescence polarization; inhibition, % at 3.39 µM; actives 1.5% (n = 330,000); AID 463082, 2010;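 active = inhibition above the mean inhibition across the screen plus 3 SD, cut at about 25% in these data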;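 also: inhibitors block binding of the rhodamine activity-based probe so polarization drops; 0% = enzyme with DMSO and 100% = wells lacking pPAFAH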
PAFAH2 FP inh: PAFAH2 enzyme inhibitors, primary screen, biochemical, fluorescence polarization, human; Platelet-activating factor acetylhydrolase 2, cytoplasmic (Homo sapiens), Q99487; recombinant PAFAH2, FP-rhodamine activity probe; inhibition, % at 3.39 µM; actives 0.99% (n = 340,000);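 active = inhibition above the mean over all tested compounds plus 3 SD, cut at about 30% in these data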;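 also: inhibitors block probe labeling of enzyme so polarization drops; 0% = enzyme with DMSO and 100% = wells lacking PAFAH2 protein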
PAFAH1B3 conf FP: PAFAH1B3 enzyme inhibitors, confirmation, biochemical, fluorescence polarization, human; recombinant PAFAH1B3, FP-Rh activity-based probe; inhibition, % at 3.39 µM; AID 493032, 2011; actives 30% (n = 390); shares compounds with PAFAH1B3 FP inh;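 active = average inhibition over triplicate runs above the hit cutoff set in the earlier primary screen, cut at about 25% in these data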;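 also: 0% = enzyme with DMSO and 100% = wells lacking PAFAH1B3 protein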
The depositor's hits bear a star; . = not tested or not shown.

SMILES	PAFAH1B3 FP inh	ATG4B inhibitor	DAGLB inh	PAFAH1B2 FP inh	pPAFAH inh	PAFAH2 FP inh	PAFAH1B3 conf FP
Cc1nnc(N2C(=O)c3cccc4c([N+](=O)[O-])ccc(c34)C2=O)s1	28.6*	-0.6	-27.4	3.0	1.0	-5.0	22.9
Cc1ccc(S(=O)(=O)Cc2ccc(C(=O)OCc3ccccc3)cc2)cc1	2.3	2.0	-13.5	3.6	5.5	-2.4	.
COc1ccc(-c2csc(NCCc3nc4cc(Cl)c(Cl)cc4n3CCCO)n2)cc1	3.8	-21.5	-0.4	15.8	12.9	3.9	.
COc1ccc(NC(=O)c2cccc(N3C(=O)c4ccc(C(=O)Nc5ccc(OC)c(O)c5)cc4C3=O)c2)cc1O	26.1*	-0.1	1.9	12.2	4.8	-4.6	16.7
CCc1ccc(NC(=O)NNC(=O)c2ccc3ccccc3c2O)cc1	36.3*	-2.8	1.2	12.3	.	-6.0	74.0*
COC(=O)c1c[nH]c2c1-c1cc(C(=O)OCc3ccccc3)n(S(=O)(=O)c3ccc(C)cc3)c1C(=O)C2=O	38.2*	-6.6	4.2	8.6	.	9.3	7.8
COc1ccc2[nH]c3c4c(ccc3c2c1)C(=O)C=CC4=O	37.0*	5.3	4.2	17.0	.	16.4	17.4
C[C@@H](O)CNC(=O)c1[nH]cnc1C(=O)N[C@H](C)c1ccccc1	.	.	-1.7	.	.	.	.
CCN(CC)c1ccc(NC2=C(Cl)C(=O)c3ccccc3C2=O)cc1	25.8*	37.4	13.9	6.3	10.2	28.2	35.6*
Nc1c(C(=O)CSc2nnc(-c3ccccc3)o2)c(=O)[nH]c(=O)n1C1CC1	9.1	-3.2	-0.9	-1.4	-0.3	-1.8	.
O=C1C(Cl)=C(Nc2ccc(O)cc2)C(=O)c2ccccc21	26.9*	-11.7	13.1	13.4	0.7	9.0	18.0
O=c1c(=Nc2ccccc2O)c(=O)c2ccccc12	49.5*	-0.4	-0.3	9.8	1.1	7.4	11.8
O=C(O)c1ccccc1C(=O)c1cccc2c(Br)cccc12	2.6	-1.5	4.4	4.5	.	1.8	.
CC(NC(=O)CCCc1nnc2n(C)c(=O)c3sccc3n12)c1ccccc1 (stereo not drawn)	1.0	-3.0	-0.9	5.2	-0.4	9.9	.
Cc1ccnc(N2C(=O)c3cccc4c([N+](=O)[O-])ccc(c34)C2=O)c1	31.0*	-11.1	-10.5	1.4	11.0	5.0	41.0*
CCCCC(=O)c1ccc(O)cc1	6.1	-6.6	-1.2	3.0	18.6	-0.7	.
CC1(C)CCC(=O)N2CC[C@H]3c4cc5ccccc5nc4C[C@@H]1[C@H]32	6.1	-2.5	1.9	3.7	.	-2.6	.
O=C1NC(=O)c2cc(Br)cc3cccc1c23	45.6*	2.6	1.7	6.3	3.1	-1.3	52.7*
O=C(NC1(O)C(=O)c2ccccc2C1=O)c1ccccc1	36.5*	14.2	-8.5	9.2	2.5	15.9	37.2*
COCCCNC(=O)Cn1cnc2c(OCc3ccccc3)ncnc21	7.9	2.4	-1.3	0.9	-0.2	7.9	.
COc1cc(OC)c(C(=O)Nc2ccc(S(=O)(=O)N3CCCCC3)cc2)cc1OC	29.9*	-16.4	1.1	5.7	7.1	5.3	24.7
Cn1cccc1/C=N/N1CCN(Cc2ccccc2)CC1	4.6	-0.6	-8.7	8.5	3.7	1.4	.
Clc1ccc(/C=C/c2ncc3ccccn23)cc1	-0.7	-0.3	0.1	0.0	15.8	-3.0	.
COc1cccc(C(=O)NCCS(=O)(=O)N(C)Cc2ccccc2)c1	12.6	-3.6	-4.3	7.4	5.8	9.2	.
ON=C1c2ccccc2-c2ccc(O)cc21	36.7*	-9.8	1.5	3.3	.	6.6	27.7*
SMILES	PAFAH1B3 FP inh	ATG4B inhibitor	DAGLB inh	PAFAH1B2 FP inh	pPAFAH inh	PAFAH2 FP inh	PAFAH1B3 conf FP
COc1cccc(-c2ncc3ccccc3c2COC(=O)c2cccc(Br)c2)c1	-2.2	-2.1	-4.7	1.8	-2.0	9.1	.
C=CC(=O)Nc1sc2c(c1C(N)=O)CCCC2	31.6*	2.2	0.0	-1.2	-2.9	3.0	29.7*
CCCC(=O)NC1=C(Cl)C(=O)c2ccccc2C1=O	37.6*	9.4	0.2	5.9	.	19.7	13.9
COC(=O)CCC(=O)OC1(C)C(=O)C2=CN(CCc3ccccn3)C(c3ccc(OC)cc3)=CC2=C(Br)C1=O (stereo not drawn)	29.9*	1.3	7.7	0.6	19.9	13.0	4.4
CCN1C(c2ccccc2)=C(c2ccccc2)S/C1=C\C=C1/SC(=S)N(C)C1=O	-4.6	0.0	13.9	-14.1	-18.5	-20.4	.
Nc1c(O)cccc1C(=O)O	29.8*	-5.2	2.1	4.0	11.8	2.7	10.0
O=C1c2cccc3c([N+](=O)[O-])ccc(c23)C(=O)N1Cc1cccnc1	47.2*	-7.2	-4.1	19.9	.	6.0	47.5*
COc1ccc(C(=O)Cc2cc(OC)c(OC)cc2C(=O)c2ccccc2F)cc1OC	7.1	-10.5	-0.4	-1.3	2.0	-2.6	.
COC(=O)CCc1c(C)c(C(=O)c2cc(F)c(F)c(F)c2F)c2ccccn12	29.0*	0.3	1.2	5.4	7.1	11.8	7.1
Cc1ccc(NC(=O)CSCC(=O)Nc2cccc(S(=O)(=O)N3CCCCCC3)c2)cc1	6.2	-19.4	-3.0	4.6	-0.9	-0.2	.
COC(=O)CNC(=O)C1Nc2ccccc2C2C=CCC12 (stereo not drawn)	5.0	-7.8	-1.1	3.4	15.8	0.2	.
CCOc1ccc2oc(C(=O)OCC(=O)NC(=O)NC3CCCC3)c(C)c2c1	0.4	-8.6	3.0	3.0	2.8	-0.2	.
COc1ccc(OCCCC(=O)NNC(=O)c2ccncc2)cc1	5.1	-5.7	-2.4	4.2	1.0	5.2	.
O=S(=O)(c1cc(Cl)cc(Cl)c1)N1CCCC1c1nc2ccccc2s1 (stereo not drawn)	3.1	-8.4	-9.5	-3.5	1.9	4.9	.
Cc1ccc(C(=O)OCC(=O)NCCNC(=O)COC(=O)c2ccc(C)s2)s1	7.1	4.5	3.0	4.9	6.2	2.2	.
Cc1ccc(-n2c(SCC(=O)N3CCCC3)nc3c(c2=O)SCC3)cc1	.	.	.	.	8.3	.	.
Oc1ccc(CCNc2c3ccccc3nc3ccccc23)cc1O	39.9*	-3.1	-0.6	15.3	18.1	13.9	33.0*
COc1ccc(C(CNC(=O)c2cccc(NS(=O)(=O)c3ccc(C)c(F)c3)c2)N2CCOCC2)cc1 (stereo not drawn)	6.4	-2.6	-0.4	-0.1	8.6	2.8	.
